Counter-ions that a name gives are not always drawn. Values without a mark were called inactive.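 The calls were made as follows: active = AUC significantly below DMSO controls by Student t-fit with adjusted P under 0.01; inactive = not significantly reduced.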
test system: Haemophilus parainfluenzae; assay: growth AUC normalised to DMSO control (fraction of control); higher = less growth inhibition, active = hit call of the paper; conditions: 20 µM
How it was run: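 Three biological replicates were carried out, with OD578 read hourly for 24 h. Before inoculation at a starting OD578 of 0.01, pathogens were passaged anaerobically twice; plates were pre-reduced mGAM containing 20 μM compound and 1% DMSO, sealed with breathable membranes, and the Haemophilus parainfluenzae medium carried added hemin and NAD. Area under each growth curve was calculated by the trapezoidal rule up to the exponential-to-stationary transition and normalised to DMSO controls on the same plate.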

Going from `Cc1cc(N)c2ccccc2[n+]1CCCCCCCCCC[n+]1c(C)cc(N)c2ccccc21` [Dequalinium dichloride] to `CC(CN(C)C)CN1c2ccccc2CCc2ccccc21` (centres undefined) [Trimipramine maleate salt], the “growth AUC normalised to DMSO control” value rises from 0.907 to 1.07.

Going from `CN1CCC(OC(c2ccccc2)c2ccccc2)CC1` [Diphenylpyraline hydrochloride] to `CC(C)(C(=O)O)c1ccc(C(O)CCCN2CCC(C(O)(c3ccccc3)c3ccccc3)CC2)cc1` (centres undefined) [Fexofenadine hydrochloride], the “growth AUC normalised to DMSO control” value rises from 0.996 to 1.01.

Compared with `CCc1cc(Cl)c(OC)c(C(=O)NC[C@@H]2CCCN2CC)c1O` [(S,-) Eticlopride hydrochloride], `CCN(CC)CCOC(=O)C(c1ccccc1)C1CCCCC1` (centres undefined) [Drofenine hydrochloride] is higher in “growth AUC normalised to DMSO control” value: 0.958 for the first, 0.992 for the second.

First: NC(CO)C(=O)NNCc1ccc(O)c(O)c1O (centres undefined) [Benserazide hydrochloride]
Second: O=c1cc(-c2ccc(O)c(O)c2)oc2cc(O)cc(O)c12 [Luteolin]
The “growth AUC normalised to DMSO control” value of the first is higher: 1.05 for the first, 1.02 for the second.

Going from `COc1ccccc1O` [Guaiacol] to `CCCCOC(=O)c1ccc(O)cc1` [Butylparaben], the “growth AUC normalised to DMSO control” value falls from 0.998 to 0.97.

Going from `CCCCCCCCNC(C)C(O)c1ccc(SC(C)C)cc1` (centres undefined) [Suloctidil] to `CC(C)NCC(O)c1ccc(NS(C)(=O)=O)cc1` (centres undefined) [Sotalol hydrochloride], the “growth AUC normalised to DMSO control” value rises from 0.986 to 1.

First: Cc1nnc(NS(=O)(=O)c2ccc(N)cc2)s1 [Sulfamethizole]
Second: CN1C(C(=O)Nc2ccccn2)=C(O)c2sccc2S1(=O)=O [Tenoxicam]
The “growth AUC normalised to DMSO control” value of the first is lower: 0.903 for the first, 0.948 for the second.

Compared with `NC(=O)NC1NC(=O)NC1=O` (centres undefined) [Allantoin], `CC(=O)/N=c1/sc(S(N)(=O)=O)nn1C` [Methazolamide] is higher in “growth AUC normalised to DMSO control” value: 0.974 for the first, 1 for the second.

First: CC[N+](CC)(CC)CCOc1cccc(OCC[N+](CC)(CC)CC)c1OCC[N+](CC)(CC)CC [Gallamine triethiodide]
Second: CCCCC(CC)CN1CN(CC(CC)CCCC)CC(C)(N)C1 (centres undefined) [Hexetidine]
The “growth AUC normalised to DMSO control” value of the first is higher: 1.09 for the first, 1.08 for the second.

Compared with `CC(=O)OCC(=O)[C@@]1(OC(C)=O)[C@@H](C)C[C@H]2[C@@H]3C[C@H](F)C4=CC(=O)C=C[C@]4(C)[C@@]3(F)[C@@H](O)C[C@@]21C` [Diflorasone Diacetate], `C[C@@H]1C[C@H]2[C@@H]3CCC4=CC(=O)C=C[C@]4(C)[C@@]3(Cl)[C@@H](O)C[C@]2(C)[C@@]1(OC(=O)c1ccco1)C(=O)CCl` [Mometasone furoate] is higher in “growth AUC normalised to DMSO control” value: 0.953 for the first, 1.05 for the second.

First: CN(C)CCCN1c2ccccc2CCc2ccc(Cl)cc21 [Clomipramine hydrochloride]
Second: CN(C)CCC[C@@]1(c2ccc(F)cc2)OCc2cc(C#N)ccc21 [Escitalopram oxalate]
The “growth AUC normalised to DMSO control” value of the first is lower: 0.922 for the first, 1.03 for the second.

Compared with `CCCC1O[C@@H]2C[C@H]3[C@@H]4CCC5=CC(=O)C=C[C@]5(C)[C@H]4[C@@H](O)C[C@]3(C)[C@]2(C(=O)CO)O1` (some centres undefined) [Budesonide], `Nc1nc(F)nc2c1ncn2[C@@H]1O[C@H](CO)[C@@H](O)[C@@H]1O` [Fludarabine] is higher in “growth AUC normalised to DMSO control” value: 0.964 for the first, 1.01 for the second.

First: O=C(NCCO[N+](=O)[O-])c1cccnc1 [Nicorandil]
Second: O=C(OCC(O)CO)c1ccccc1Nc1ccnc2cc(Cl)ccc12 (centres undefined) [Glafenine hydrochloride]
The “growth AUC normalised to DMSO control” value of the first is higher: 0.987 for the first, 0.978 for the second.

Compared with `Nc1nc2c(ncn2COC(CO)CO)c(=O)[nH]1` [Ganciclovir], `Clc1ccc(C(Cn2ccnc2)OCc2csc3c(Cl)cccc23)c(Cl)c1` (centres undefined) [Sertaconazole nitrate] is higher in “growth AUC normalised to DMSO control” value: 0.989 for the first, 1.07 for the second.

First: c1ccc(-c2ccc(C(c3ccccc3)n3ccnc3)cc2)cc1 (centres undefined) [Bifonazole]
Second: CC[C@H](c1ccc(O)cc1)[C@@H](CC)c1ccc(O)cc1 [Hexestrol]
The “growth AUC normalised to DMSO control” value of the first is higher: 0.998 for the first, 0.984 for the second.

Compared with `O=C1c2c(O)cccc2Cc2cccc(O)c21` [Anthralin], `Clc1ccccc1CN1CCc2sccc2C1` [Ticlopidine hydrochloride] is lower in “growth AUC normalised to DMSO control” value: 1.39 for the first, 0.972 for the second.

Compared with `CC(C)(C#N)c1cc(Cn2cncn2)cc(C(C)(C)C#N)c1` [Anastrozole], `Cc1c(N(C)C)c(=O)n(-c2ccccc2)n1C` [Amidopyrine] is lower in “growth AUC normalised to DMSO control” value: 1.1 for the first, 1.01 for the second.

Going from `Clc1ccc(Cn2c(CN3CCCC3)nc3ccccc32)cc1` [Clemizole hydrochloride] to `O=C1NCCN1CCN1CCC(c2cn(-c3ccc(F)cc3)c3ccc(Cl)cc23)CC1` [Sertindole], the “growth AUC normalised to DMSO control” value rises from 0.982 to 1.

Compared with `CC(N)C12CC3CC(CC(C3)C1)C2` (centres undefined) [Rimantadine hydrochloride], `CCc1cc(C(N)=S)ccn1` [Ethionamide] is higher in “growth AUC normalised to DMSO control” value: 0.933 for the first, 0.983 for the second.

With `O=C(O)c1cn(C2CC2)c2cc(N3CCNCC3)c(F)cc2c1=O` [Ciprofloxacin hydrochloride monohydrate] the “growth AUC normalised to DMSO control” value was 0.0495 (active).
